# Shown are actives, neighbours in structure and some others; about 1.2% of the full set was active somewhere.
# GCN5L2 inh: blocks human GCN5L2 histone acetyltransferase | Q92830 | GCN5L2 HAT assay, ThioGlo1 CoA-SH fluorescence | Potency, µM (series often up to 58.9 µM), for the others: at the top dose activity change, negative = inhibition, actives largely listed as inhibitors | hit rate 0.21% among 390,000 | AID 504327
#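 Enzyme at 20nM final was mixed with library compounds for 15 min at room temperature. Peptide H3(1-25) at 75uM, acetyl-CoA at 70uM and ThioGlo1 at 50uM were then added. Plates were read immediately and after 20 min (Ex340nm/Em540nm).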
# RGS12 GoLoco inh: RGS12 GoLoco-Gai1 interaction inhibition. Gai1:RGS12 GoLoco peptide FP, rhodamine, 10 min. Potency, µM (titrated, usually from 61.6 µM), for the others: top-dose activity, negative = inhibition, most hits filed as inhibitors. hit rate 0.44% among 230,000. AID 880; active = well fitted inhibition curve with a large enough effect, not every such curve was filed as active; inactive = no such curve, though single readings can be large or run the other way; note: nearly all actives have a fitted effect of over 30% in size
# TR SRC2 fluor cs: alters Texas Red total fluorescence, flagging assay interference. TRb/SRC2 Texas Red total fluorescence interference. hit rate 0.29% among 280,000. AID 1479. Potency, µM (series often up to 106 µM), for the others: top-dose fluorescence change, negative = quenching; active = well fitted curve in either direction with a large enough effect; inconclusive = small, poorly fitted or top-dose-only effect
#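 Flags fluorescent or light-absorbing compounds by total fluorescence, S + 2P, at 555 nm excitation and 632 nm emission. Mixture: 20 nM Texas Red SRC2 peptide, 0.6 uM human TRb LBD, 1 uM T3, 5% DMSO; compound exposure 5 h at ambient temperature.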
# TRb SRC2 PPI: TRbeta-SRC2 interaction inhibition. Potency, µM (doses to about 106 µM), inactives show at the top dose activity change, negative = inhibition, actives largely listed as inhibitors. AID 1469. hit rate 0.065% among 280,000. TRbeta-SRC2 peptide binding, fluorescence polarization; receptor liganded with 1 µM T3;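 note: plate controls were bound peptide for no effect and peptide without receptor for full effect; nearly all actives have a fitted effect of over 50% in size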
# Target sequence (P10828 whole entry, looked up): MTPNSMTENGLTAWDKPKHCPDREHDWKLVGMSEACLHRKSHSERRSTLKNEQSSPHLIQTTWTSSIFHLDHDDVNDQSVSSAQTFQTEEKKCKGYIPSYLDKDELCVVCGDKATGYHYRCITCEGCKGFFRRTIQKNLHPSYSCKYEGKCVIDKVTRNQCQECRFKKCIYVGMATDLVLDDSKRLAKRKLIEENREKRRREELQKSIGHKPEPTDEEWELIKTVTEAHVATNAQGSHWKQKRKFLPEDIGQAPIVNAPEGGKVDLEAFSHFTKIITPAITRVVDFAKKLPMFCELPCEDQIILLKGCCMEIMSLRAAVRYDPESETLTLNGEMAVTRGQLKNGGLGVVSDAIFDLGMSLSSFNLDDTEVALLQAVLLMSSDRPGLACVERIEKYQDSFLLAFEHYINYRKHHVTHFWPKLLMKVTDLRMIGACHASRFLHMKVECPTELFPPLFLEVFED
#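 Binding of a 20-amino-acid Texas Red SRC2 peptide (20 nM) to TRb ligand-binding domain (0.6 uM) with agonist T3 at 1 uM was followed by fluorescence polarization after a 5 hr room-temperature incubation.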
# VDR inhibitor: vitamin D3 receptor (human) inhibition; P11473; Potency, µM, without a hit: max response, negative = inhibition, hits mostly inhibitors; hit rate 0.93% among 400,000; AID 504847; VDR-SRC2-3 peptide fluorescence polarization, 2 h
#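 Fluorescence polarization assay measuring small-molecule disruption of VDR binding to the coregulator peptide SRC2-3. Compounds were pin-transferred (23 nl) into the reagent mix and incubated 2 h at room temperature before reading.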
# Active calls of the source: *; ? = inconclusive; . = not tested or not shown; ! = not active in a repeat; [ ] = another dose, or the depositor's remark. Unless noted, calls come from the whole dose curve; as a rule, active = well fitted curve in the direction sought with a large enough effect; inconclusive = small, poorly fitted or top-dose-only effect, or another doubt; inactive = no such curve, though single readings can be large; an effect the other way counts as inactive or inconclusive. Unless noted, % is set by controls: 0 for no effect and ±100 for the full control effect; potency is the fitted concentration of half-maximal effect.
SMILES,GCN5L2 inh,RGS12 GoLoco inh,TR SRC2 fluor cs,TRb SRC2 PPI,VDR inhibitor
Oc1ccc(COCc2ccccc2)c2cccnc12,25µM*!,19%,-2%,0%,3%
COc1cc(-c2nc(=S)[nH][nH]2)cc(OC)c1OC,?,10%,2%,-6%,50µM*
CN(C)Cc1ccccc1-c1cncnc1Nc1ccccc1,-12%,-9%,.,.,-4%
CCc1cc(C(C)=O)c(O)cc1OCCCCCC(C)(C)c1nn[nH]n1,.,70%,?,?,.
Cc1ccc(Nc2c(-c3ccc(C)s3)nc3cccc(C)n23)cc1,.,.,.,.,-12%
COc1ccccc1CNc1ncnc2ccc(-c3ccccc3OC)cc12,-7%,-1%,.,.,-2%
O=C(Nc1ccccc1)Nc1ccc(O)c2ccccc12,.,.,.,.,50µM*
COc1cccc(-c2nc(NCc3cccs3)c3ccccc3n2)c1,?,3%,.,.,50µM*
O=Cc1ccc(-c2cccs2)s1,.,.,.,.,-19%
O=S(=O)(c1ccccc1)N1N=C(c2cccs2)CC1c1cccc(O)c1 (configuration not stated),-12%,.,.,.,3%
CC1=CC(C)(C)N2C(=O)C(=Nc3ccc(O)cc3)c3cccc1c32,0%,-19%,3%,35µM*,?
CC(=O)c1cccc(NC(=O)CSc2ccc(-c3ccco3)nn2)c1,-23%,.,.,.,?
CCOC(=O)c1sc(N2C(=O)C(O)=C(C(=O)c3ccco3)C2c2ccc([N+](=O)[O-])cc2)nc1C (configuration not stated),.,.,.,.,89µM*
Cc1ccc(Cl)cc1N1CCN(C(=O)c2ccc(CS(=O)(=O)c3ccc(Br)cc3)o2)CC1,-20%,.,1000µM*[quencher],-7%,-3%
CCOC(=O)NC(N(O)c1cccc(Cl)c1)C(Cl)(Cl)Cl (configuration not stated),1%,0%,1%,-1%,32µM*
CCOC(=O)c1c2c(n(Cc3ccccc3)c1C)C(=O)C(=O)c1ccccc1-2,.,.,.,.,50µM*
O=C(CCl)c1ccc2c(c1)CCN2C(=O)C1CC1,14%,53%,-1%,6%,.
O=C(COc1ccccc1[N+](=O)[O-])N/N=C/c1ccc(OC(=O)c2ccco2)cc1,1%,1%,282µM*[quencher],-11%,-4%
CC(Oc1ccc2cc(-c3ccccc3)c(=O)oc2c1)C(=O)NCC1CCC(C(=O)O)CC1 (configuration not stated),32µM*,.,.,.,?
Cn1c(Sc2ccc(C(=O)O)cc2[N+](=O)[O-])nnc1-c1ccccc1,-5%,-3%,5%,-2%,79µM*
Cc1ccc(Sc2c(C)nn(-c3ccccc3)c2OC(=O)CC(C)C)cc1,1%,.,-3%,0%,79µM*
COc1ccc2[nH]cc(CCNc3cc(-c4c(C)noc4C)ncn3)c2c1,-10%,-4%,.,.,?
CO[C@@H]1COC(=O)CCC[C@@H](C)[C@H](OC)COC(=O)[C@H](Cc2ccccc2)NC(=O)C/C=C\[C@H]1C,.,.,2%[11.2 µM],10%[11.2 µM],.
Cc1cc(C)n2nc(SCC(=O)Nc3cc(Cl)ccc3C)nc2n1,1%,.,-22%,-1%,-1%
COc1cc2c(cc1OC)C(C)N(C(=O)c1cc(Cl)nc(Cl)c1)CC2 (configuration not stated),1%,.,.,.,16%
SMILES,GCN5L2 inh,RGS12 GoLoco inh,TR SRC2 fluor cs,TRb SRC2 PPI,VDR inhibitor
CCc1nnc(N/N=C/c2ccc(N3CCC(C)CC3)c([N+](=O)[O-])c2)n1N,-6%,-10%,6%,4%,18µM*
O=C(c1cnc2c(c1)COc1ccc(Cl)cc1-2)c1ccccc1O,-6%,4%,7.9µM*![quencher],-15%,3%
Cc1c(C(=O)OC(C)C(C)C[N+](C)(C)C)oc2ccccc12 (configuration not stated),-7%[0.501 µM],14µM*,1%,2%,-3%
O=C(O)c1cccc(N2C(=O)/C(=C/c3ccc(SCc4ccc(Cl)cc4)o3)SC2=S)c1,22µM*,85%,-21%,4%,-30%
COc1cccc(-c2nnc3n2N=C(c2ccccc2OC)CS3)c1,.,.,1%,-1%,.
CCc1oc2ccccc2c1C(=O)c1cc(Br)c(O)c(Br)c1,?,7%,-6%,6%,50µM*!
CCC(C)C(=O)OC1CCC=C2C=CC(C)C(CCC3CC(O)CC(=O)O3)C21 (configuration not stated),.,.,.,.,1%
S=c1[nH]cnc2sc(Nc3ccccc3)nc12,-1%,2%,-3%,-8%,71µM*
O=C(NCc1ccc(F)cc1)c1nnc(Cc2cccc(F)c2)o1,-10%,.,?,-3%,4%
CC(C)C12CC[C@@]3(CC[C@H]4[C@@](C)(CCC[C@]4(C)C(=O)O)[C@@H]3C1)[C@@H](CN)C2,.,5%[14.2 µM],.,.,.
CSC1=NS(=O)(=O)c2c(C)nn(C)c2S1,28µM*,-4%,-1%,6%,25µM*
CC#CCN1c2ccccc2[C@]23C[C@@H](C(=O)OC)N(C(=O)COCc4ccccc4)C2=NC(C(=O)OC)=C(C(=O)OC)[C@H]13,.,-5%[14.2 µM],1%[11.2 µM],9%[11.2 µM],.
COc1cc(CNc2ccc(S(N)(=O)=O)cc2)ccc1OCc1ccccc1F,.,.,.,.,9%
Cc1noc(C)c1-c1ccc2ncnc(NCc3ccc(C(F)(F)F)cc3)c2c1,.,.,-2%,4%,.
COC(=O)c1nc(N2CCN(S(=O)(=O)c3ccc(C)cc3)CC2)c2ccccc2n1,.,.,.,.,-21%
CC(=O)Nc1nc(C)c(-c2csc(Nc3ccc(O)cc3)n2)s1,0%,3%,-21%,-1%,89µM*
Cc1ccc(N=Cc2cccc(O)c2O)c(C)c1,-20%,2%,-21%,?,20µM*
Cc1ccc2c(c1)C1C=CCC1C(C(=O)O)N2 (configuration not stated),25µM*,40%,-27%,-9%,.
Oc1ccc(CNc2cccc(F)c2F)c2cccnc12,-2%,.,.,.,.
COc1ccc(-c2nnc(SCC(=O)Nc3ccc(C(C)=O)cc3)nc2-c2ccc(OC)cc2)cc1,-1%,.,-2%,2%,11%
CC(C)C[C@H](NC(=O)[C@@H](Cc1c[nH]c2ccccc12)NC(=O)[C@H](Cc1ccc(O)cc1)NC(=O)[C@H](CO)NC(=O)[C@H](Cc1c[nH]c2ccccc12)NC(=O)[C@H](Cc1cnc[nH]1)NC(=O)[C@@H]1CCC(=O)N1)C(=O)N[C@@H](CCCN=C(N)N)C(=O)N1CCC[C@H]1C(=O)NCC(N)=O,-18%,.,-4%,-1%,15%
O=C(NCC(c1cccnc1)N1CCc2ccccc21)c1ccc(F)cc1 (configuration not stated),-14%,.,0.079µM*[quencher],?,11%
Cc1ccc2c(c1)-c1ncc(C(=O)c3ccccc3O)cc1CO2,1%,.,4%,6%,-11%

# Screens: PubChem, National Center for Advancing Translational Sciences (NCATS)
